The values below come from PubChem BioAssay (NCATS).

Records with an inconclusive call do not appear. Calls of active or inactive are those of the source. Unless noted, calls follow the shape of the dose curve; as a rule, active = well fitted curve in the direction sought with a large enough effect; inconclusive = small, poorly fitted or top-dose-only effect, or another doubt; inactive = no such curve, though single readings can be large; an effect the other way counts as inactive or inconclusive.

The target in experiment [1] is Transient receptor potential cation channel subfamily V member 1 (Homo sapiens) (UniProt Q8NER1). The experiment in a line: HTS Assay for Compounds that Act as Enhancers of the Vanilloid Receptor 1 (AID 488979). Also: 0% is about no effect. The method in brief: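 TRPV1-expressing cells loaded with Fluo-8 calcium dye; compounds added and calcium influx read kinetically for 3 min (agonist phase), then capsaicin at EC20 added and read 2 min more for enhancement. Fluorescence ex 480/em 520 nm.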

In experiment [2] the target is Thyrotropin receptor (Homo sapiens) (UniProt P16473). The experiment in a line: qHTS Assay for Antagonists of the Thyroid Stimulating Hormone Receptor (AID 488980). Also: series mostly up to about 58 µM; 0% is about no effect. The method in brief: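 Readout is cAMP by HTRF competition between cellular cAMP and cAMP-d2 for a cryptate-labelled antibody. Antagonism was assessed in TSHR-transfected HEK293 cells stimulated with 4 nM TSH (EC80, final) in the presence of RO 20-1724.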
Thyrotropin receptor (Homo sapiens), sequence (P16473 whole entry, looked up): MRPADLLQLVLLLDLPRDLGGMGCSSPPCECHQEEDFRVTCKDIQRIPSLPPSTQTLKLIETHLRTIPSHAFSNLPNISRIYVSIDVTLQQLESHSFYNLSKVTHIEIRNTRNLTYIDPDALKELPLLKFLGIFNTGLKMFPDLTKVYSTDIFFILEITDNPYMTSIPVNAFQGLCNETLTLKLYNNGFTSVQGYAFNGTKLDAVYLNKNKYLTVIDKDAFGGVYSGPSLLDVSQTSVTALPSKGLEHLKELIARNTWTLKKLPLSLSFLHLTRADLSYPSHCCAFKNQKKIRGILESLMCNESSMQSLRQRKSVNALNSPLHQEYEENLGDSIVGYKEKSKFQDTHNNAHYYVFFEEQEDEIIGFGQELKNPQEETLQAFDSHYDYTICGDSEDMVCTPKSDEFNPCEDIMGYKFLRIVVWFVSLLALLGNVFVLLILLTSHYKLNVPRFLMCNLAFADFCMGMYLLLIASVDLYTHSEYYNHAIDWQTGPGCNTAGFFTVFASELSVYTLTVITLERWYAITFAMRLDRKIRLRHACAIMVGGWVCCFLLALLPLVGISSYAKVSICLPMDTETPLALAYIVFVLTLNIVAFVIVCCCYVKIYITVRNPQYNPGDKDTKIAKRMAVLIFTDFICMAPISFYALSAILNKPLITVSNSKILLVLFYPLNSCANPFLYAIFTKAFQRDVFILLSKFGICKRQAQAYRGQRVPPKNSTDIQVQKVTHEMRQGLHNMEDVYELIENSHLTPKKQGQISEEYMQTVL

Experiment [3] deals with D(1A) dopamine receptor (Homo sapiens) (UniProt P21728). The experiment in a line: HTS Assay for Allosteric Agonists of the Human D1 Dopamine Receptor: Primary Screen for Potentiators (AID 488982). Also: 0% is about no effect. A digest of the protocol: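 Tetracycline-induced HEK293 T-REx cells force-coupled to calcium signalling were incubated overnight at 30 C and dye-loaded at room temperature. Calcium flux over 180 s after compound addition flagged agonists; a further 180 s read after EC20 dopamine flagged potentiators.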

Experiment [4] has the same target. Briefly: HTS Assay for Allosteric Agonists of the Human D1 Dopamine Receptor: Primary Screen for Antagonists (AID 488983).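 Also: calcium flux response to an EC80 dopamine challenge measured with no-wash dye; % is scaled to controls: 0 for no effect and ±100 for the full control effect; nearly all actives have a fitted effect of over 65% in size.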 The method in brief: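 Screening of inducible HEK293 T-REx D1 cells: compound first, EC80 dopamine 180 s later, each phase read kinetically for calcium over 180 s.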
Experiment [5] can be described thus: Validation screen for small molecules that induce genotoxicity in human embryonic kidney (HEK293T) cells expressing luciferase-tagged ELG1 (AID 493106). Also: potency is read from the fitted curve at half-maximal effect. The method in brief:
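Reporter-gene quantitative HTS in HEK293T cells carrying luciferase-tagged ELG1, whose level climbs under genotoxic stress. Compound exposure lasts 16 hr at 37 °C before luciferase detection.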

Experiment [6] has as its target Thyrotropin-releasing hormone receptor (Homo sapiens) (UniProt P34981). Briefly: qHTS for Small Molecule Agonists and Allosteric Enhancers of Human TRH Receptor: Validation Screen for Agonists (AID 493127;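 active = calcium activation more than 3 SD above the typical response in the agonist read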;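 also: intracellular calcium rise by fluo-8 fluorescence before TRH EC20 addition; 0% is about no effect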). Conditions: TRH receptor agonist cell assay; at 2 µM; stronger effect = higher value. The method in brief: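 Gq-coupled calcium mobilization in TRHR cells after compound addition, monitored kinetically with fluo-8 dye on an FDSS reader.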
For orientation: In qHTS, concentration-response curves come from the screen itself.

Experiment [7] is described as follows: Nrf2 qHTS screen for inhibitors: Validation (AID 493153; active = well fitted inhibition curve with a large enough effect in the main read-out, with a control signal flat, not every such curve was filed as active). The settings on record: Potency: luciferase luminescence; viability change: measured here: cytotoxicity max response. The method in brief:
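Dose-response validation uses reporter A549 cells with firefly luciferase under an antioxidant response element. Compounds stay on cells 18-24 h at 37°C, and luminescence indicates Nrf2-driven transcription.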

Experiment [8] is described as follows: qHTS for Inhibitors of Cell Surface uPA Generation: Validation Assay (AID 493164).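 Also: RAW 264.7 macrophage cells exposed to compound for 18 h; 0% is about no effect.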 The method in brief: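 RAW 264.7, 4000 cells/well, o/n plating; cpd 7-pt 1:5 dilution 2.45 nM–38.3 uM final; 18 h, 37 C/5% CO2; ATP-Lite, 5 s luminescence exposure.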
Experiment [9] concerns the target Galactokinase (Homo sapiens) (UniProt P51570). The experiment in a line: qHTS Validation Assay for Inhibitors of Human Galactokinase (GALK) (AID 493189). Also: 0% is about no effect. A digest of the protocol: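 5 nM GALK / 100 uM galactose / 35 uM ATP, 20 mM HEPES pH8.0, 5 mM MgCl2, 60 mM NaCl, 1 mM DTT, 0.01% BSA (final). RT 1 h; Kinase-Glo Plus luminescence.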
A short description of experiment [10]: Validation screen for small molecules that induce DNA re-replication in SW480 colon adenocarcinoma cells (AID 504364). Also: potency is read from the fitted curve at half-maximal effect. The method in brief: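 Cells are treated 48 hr with test compound, stained 40 min with Hoechst at 37 C, and scanned for nuclear fluorescence; compounds inducing re-replication increase nuclei with elevated intensity.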
The target in experiment [11] is Peptidyl-prolyl cis-trans isomerase NIMA-interacting 1 (Homo sapiens) (UniProt Q13526). The experiment in a line: qHTS Validation Assay to Find Inhibitors of Pin1 (AID 504536; active = well fitted inhibition curve with a large enough effect in the polarisation, with a control signal flat, not every such curve was filed as active; the % refers to the polarisation;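 also: 0% = full Pin1 enzyme wells and -100% = no-enzyme wells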). A digest of the protocol: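 Fluorescence polarization competition: compounds (titration) displace HiFluor-488-labeled Pin1-1b peptide from Pin1 (0.3 uM final) in pH 7.5 HEPES buffer with DTT, 10 min at room temperature; %Activity normalized to no-enzyme wells, curves fitted.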
Peptidyl-prolyl cis-trans isomerase NIMA-interacting 1 (Homo sapiens), sequence (Q13526 whole entry, looked up): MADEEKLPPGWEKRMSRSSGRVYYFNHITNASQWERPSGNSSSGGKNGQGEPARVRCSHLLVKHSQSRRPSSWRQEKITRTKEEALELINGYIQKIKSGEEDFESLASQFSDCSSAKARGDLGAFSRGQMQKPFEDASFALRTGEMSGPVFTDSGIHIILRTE

Experiment [12] addresses Phosphoglycerate kinase, glycosomal (Trypanosoma brucei brucei) (UniProt P07378). The experiment in a line: qHTS Validation Assay to Find Inhibitors of Phosphoglycerate Kinase (AID 504547).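 Also: control wells lack PGK and mark full inhibition.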 A digest of the protocol:
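Substrate/PGK mix plus compound; reaction started with GAPDH (100nM final) to form 1,3-BPG; 60 min RT; Kinase-Glo Plus 10 min; luminescence. TEA 100mM pH 7.6, MgCl2 5mM, Tween-20 0.01%.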

For experiment [13], the target named is phosphoglycerate mutase (Leishmania major) (UniProt Q4Q090). Briefly: qHTS Validation Assay to Find Inhibitors of Phosphoglycerate Mutase (AID 504548).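 Also: end-point luminescence from Kinase-GloPlus after the PGAM reaction; series mostly up to about 58 µM; % is scaled to controls: 0 for no effect and ±100 for the full control effect.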 Conditions: Potency: inhibition qHTS. The method in brief:
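L. major PGAM (1.25nM final) was added to substrate buffer and pinned compound, incubated 45 minutes at room temperature, then Kinase-GloPlus added; luminescence read after 10 minutes. Buffer: 100 mM TEA pH 7.6, 5 mM MgCl2, 0.01% Tween-20.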

Experiment [14] is described as follows: qHTS for Inhibitors of ATXN expression: Validation of Cytotoxic Assay (AID 588349).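 Also: cells exposed to compound for 72 hr; % is scaled to controls: 0 for no effect and ±100 for the full control effect.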 A digest of the protocol: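 HEK293, compound dose series, 72 hr / 37 degrees C; viability via CellTiter Glo (intracellular ATP).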
A short description of experiment [15]: qHTS for Inhibitors of ATXN expression: Validation (AID 588378). Also: series mostly up to about 57 µM; % is scaled to controls: 0 for no effect and ±100 for the full control effect; nearly all actives have a fitted effect of over 75% in size. A digest of the protocol: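 Compounds were pinned onto attached HEK293 cells carrying an ATXN2-firefly luciferase construct and incubated 24 hrs at 37 degrees C. Each well then received a fluorescent viability reagent followed by luciferase substrate for end-point luminescence.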
Experiment [16] addresses DNA dC->dU-editing enzyme APOBEC-3G (Homo sapiens) (UniProt Q9HC16). Briefly: qHTS for inhibitors of Vif-A3G interactions: Validation (AID 588379). Also: 0% is about no effect. A digest of the protocol: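 HeLa cells stably expressing Vif and A3G-eYFP, 700 cells/well, incubated overnight at 37 deg C, then exposed to compound overnight at 37 deg C. Inhibition of Vif-mediated degradation read as increased yellow fluorescence (Ex 488/Em 500-530) by laser-scanning cytometry.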

Experiment [17] deals with ATP-dependent 6-phosphofructokinase (Trypanosoma brucei brucei) (UniProt O15648). Briefly: qHTS Assay to Find Inhibitors of T. brucei phosphofructokinase: hit validation (AID 492961).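 Also: luminescence reports ADP formed as PFK phosphorylates fructose-6-phosphate with ATP; series mostly up to about 51 µM; % is scaled to controls: 0 for no effect and ±100 for the full control effect.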 A digest of the protocol:
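Reaction: 0.1 M triethanolamine pH 8.0, 5 mM MgCl2, F6P 0.5 mM, ATP 0.1 mM, PFK 1.25 nM, 45 min RT. Read-out: ADP-Glo luminescence. Analysis: concentration-response fits, classed by r2 and efficacy.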

Experiment [18] deals with Ubiquitin carboxyl-terminal hydrolase 1 (Homo sapiens) (UniProt O94782). Briefly: Inhibitors of USP1/UAF1: Pilot qHTS (AID 504865).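 Also: rhodamine fluorescence freed from ubiquitin-rhodamine substrate followed over time; top concentration of the series differs between compounds; % is scaled to controls: 0 for no effect and ±100 for the full control effect; nearly all actives have a fitted effect of over 35% in size.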 The method in brief:
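In 50mM HEPES pH 7.8 containing 0.5mM EDTA, 1mM TCEP, 0.1 mg/ml BSA and 0.01% Tween-20, 1nM USP1/UAF1 is exposed to compound for 15 min, then Ub-Rho (150nM final) is added and fluorescence is read over time.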

Experiment [19] has as its target Estrogen receptor (Homo sapiens) (UniProt P03372). The experiment in a line: qHTS assay for small molecule antagonists of estrogen receptor alpha signaling (AID 588513; active = well fitted curve in the direction sought with a large enough effect in the signal ratio, with a control signal flat, not every such curve was filed as active; the % refers to the signal ratio; also: % is scaled to controls: 0 for no effect and ±100 for the full control effect). A digest of the protocol:
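Fluorescence from CCF4 substrate after 2 h at room temperature gave reporter activity; cells had been exposed to compound and 0.5nM 17-beta-estradiol for 18 h at 37 C. Hill-equation fitting yielded IC50 and maximal response.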

The target of experiment [20] is ATPase family AAA domain-containing protein 5 (Homo sapiens) (UniProt Q96QE3). The experiment in a line: Validation screen for small molecules that inhibit ELG1-dependent DNA repair in human embryonic kidney (HEK293T) cells expressing luciferase-tagged ELG1 (AID 493107).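 Also: cells co-treated with the DNA-damaging agent 5-fluorouridine alongside compound; series mostly up to about 46 µM; % is scaled to controls: 0 for no effect and ±100 for the full control effect; inhibitors lower the ELG1-luciferase luminescence signal; nearly all actives have a fitted effect of over 70% in size.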 The method in brief: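 Quantitative HTS in HEK293T cells carrying luciferase-tagged ELG1, stimulated with 5-fluorouridine alongside compound for 16 hr. Loss of luciferase signal marks inhibition of ELG1 response.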
ATPase family AAA domain-containing protein 5 (Homo sapiens), sequence (Q96QE3 whole entry, looked up, the tested form may be a part): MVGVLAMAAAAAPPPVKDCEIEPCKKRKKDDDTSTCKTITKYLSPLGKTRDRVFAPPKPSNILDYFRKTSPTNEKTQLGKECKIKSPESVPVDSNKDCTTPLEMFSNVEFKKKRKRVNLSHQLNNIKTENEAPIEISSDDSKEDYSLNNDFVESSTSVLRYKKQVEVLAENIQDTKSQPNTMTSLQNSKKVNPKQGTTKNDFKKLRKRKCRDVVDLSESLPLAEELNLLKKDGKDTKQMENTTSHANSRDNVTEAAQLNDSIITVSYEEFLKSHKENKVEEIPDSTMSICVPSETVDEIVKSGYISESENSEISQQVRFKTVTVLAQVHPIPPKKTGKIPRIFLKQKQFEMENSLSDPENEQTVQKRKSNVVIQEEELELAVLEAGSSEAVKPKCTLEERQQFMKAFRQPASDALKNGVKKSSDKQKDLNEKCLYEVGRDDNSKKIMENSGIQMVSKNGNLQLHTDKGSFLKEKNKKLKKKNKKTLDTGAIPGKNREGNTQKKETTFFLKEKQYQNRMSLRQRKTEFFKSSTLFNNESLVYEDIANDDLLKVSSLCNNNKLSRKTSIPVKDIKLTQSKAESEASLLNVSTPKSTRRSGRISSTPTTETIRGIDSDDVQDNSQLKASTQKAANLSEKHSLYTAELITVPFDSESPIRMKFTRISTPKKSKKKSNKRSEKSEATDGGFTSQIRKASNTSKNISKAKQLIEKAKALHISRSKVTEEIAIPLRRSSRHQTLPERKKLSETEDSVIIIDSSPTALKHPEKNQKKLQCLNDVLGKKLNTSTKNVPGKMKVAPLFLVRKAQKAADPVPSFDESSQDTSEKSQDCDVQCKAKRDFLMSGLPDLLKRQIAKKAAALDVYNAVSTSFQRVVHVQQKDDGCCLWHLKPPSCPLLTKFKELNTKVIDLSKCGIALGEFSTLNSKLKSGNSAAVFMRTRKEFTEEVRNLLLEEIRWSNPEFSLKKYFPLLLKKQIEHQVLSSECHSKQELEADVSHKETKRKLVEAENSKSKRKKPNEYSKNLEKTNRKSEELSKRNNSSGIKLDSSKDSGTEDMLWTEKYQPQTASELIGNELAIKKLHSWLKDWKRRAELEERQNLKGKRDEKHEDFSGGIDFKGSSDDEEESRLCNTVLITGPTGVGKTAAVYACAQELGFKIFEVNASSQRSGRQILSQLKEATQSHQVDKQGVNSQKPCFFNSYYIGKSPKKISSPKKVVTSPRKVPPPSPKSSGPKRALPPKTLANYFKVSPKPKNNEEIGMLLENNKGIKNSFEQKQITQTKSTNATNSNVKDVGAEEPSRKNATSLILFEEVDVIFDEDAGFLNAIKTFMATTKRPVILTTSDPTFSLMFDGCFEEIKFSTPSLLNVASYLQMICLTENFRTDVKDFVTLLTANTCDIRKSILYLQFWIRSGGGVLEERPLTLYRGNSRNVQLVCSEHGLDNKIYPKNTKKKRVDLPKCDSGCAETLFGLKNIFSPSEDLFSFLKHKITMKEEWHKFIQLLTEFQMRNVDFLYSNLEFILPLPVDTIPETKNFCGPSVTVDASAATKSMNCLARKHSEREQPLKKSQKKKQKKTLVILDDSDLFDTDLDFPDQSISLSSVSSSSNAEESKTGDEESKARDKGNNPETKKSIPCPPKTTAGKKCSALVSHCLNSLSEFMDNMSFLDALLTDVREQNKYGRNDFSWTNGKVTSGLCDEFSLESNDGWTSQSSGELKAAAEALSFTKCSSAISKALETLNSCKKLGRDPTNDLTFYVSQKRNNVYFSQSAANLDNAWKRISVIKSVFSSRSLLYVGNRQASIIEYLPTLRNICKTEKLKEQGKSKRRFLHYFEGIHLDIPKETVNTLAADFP

Thyrotropin-releasing hormone receptor (Homo sapiens), sequence (P34981 whole entry, looked up): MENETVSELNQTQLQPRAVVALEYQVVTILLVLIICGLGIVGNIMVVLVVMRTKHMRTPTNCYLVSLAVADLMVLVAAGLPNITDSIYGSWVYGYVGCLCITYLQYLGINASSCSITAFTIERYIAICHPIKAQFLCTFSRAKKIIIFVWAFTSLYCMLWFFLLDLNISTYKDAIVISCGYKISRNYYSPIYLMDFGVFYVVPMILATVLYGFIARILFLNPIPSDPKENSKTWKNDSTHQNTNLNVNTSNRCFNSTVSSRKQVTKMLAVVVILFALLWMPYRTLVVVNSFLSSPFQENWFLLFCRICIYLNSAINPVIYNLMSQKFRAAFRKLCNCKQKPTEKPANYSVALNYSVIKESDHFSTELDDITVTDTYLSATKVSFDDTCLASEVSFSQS
Ubiquitin carboxyl-terminal hydrolase 1 (Homo sapiens), sequence (O94782 whole entry, looked up): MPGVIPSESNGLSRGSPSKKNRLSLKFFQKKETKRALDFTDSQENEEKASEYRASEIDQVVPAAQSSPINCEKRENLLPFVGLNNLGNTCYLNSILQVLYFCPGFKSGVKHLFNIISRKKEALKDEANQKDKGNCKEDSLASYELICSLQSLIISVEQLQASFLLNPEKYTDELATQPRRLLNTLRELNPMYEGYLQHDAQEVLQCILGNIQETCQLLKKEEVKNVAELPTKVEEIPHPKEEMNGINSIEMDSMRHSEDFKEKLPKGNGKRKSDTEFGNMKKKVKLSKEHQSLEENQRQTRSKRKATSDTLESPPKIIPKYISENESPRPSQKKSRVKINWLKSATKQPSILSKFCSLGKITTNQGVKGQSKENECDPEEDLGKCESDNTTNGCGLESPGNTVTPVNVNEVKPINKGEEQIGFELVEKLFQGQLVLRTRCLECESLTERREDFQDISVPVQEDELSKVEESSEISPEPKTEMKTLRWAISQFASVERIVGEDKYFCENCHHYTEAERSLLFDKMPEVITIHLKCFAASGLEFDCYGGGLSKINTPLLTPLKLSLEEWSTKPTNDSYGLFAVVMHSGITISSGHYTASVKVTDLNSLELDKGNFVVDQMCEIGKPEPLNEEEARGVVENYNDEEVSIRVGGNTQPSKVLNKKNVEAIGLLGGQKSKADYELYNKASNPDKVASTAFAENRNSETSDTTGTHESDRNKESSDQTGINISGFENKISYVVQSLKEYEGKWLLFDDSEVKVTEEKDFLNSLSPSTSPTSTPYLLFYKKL
ATP-dependent 6-phosphofructokinase (Trypanosoma brucei brucei), sequence (O15648 whole entry, looked up): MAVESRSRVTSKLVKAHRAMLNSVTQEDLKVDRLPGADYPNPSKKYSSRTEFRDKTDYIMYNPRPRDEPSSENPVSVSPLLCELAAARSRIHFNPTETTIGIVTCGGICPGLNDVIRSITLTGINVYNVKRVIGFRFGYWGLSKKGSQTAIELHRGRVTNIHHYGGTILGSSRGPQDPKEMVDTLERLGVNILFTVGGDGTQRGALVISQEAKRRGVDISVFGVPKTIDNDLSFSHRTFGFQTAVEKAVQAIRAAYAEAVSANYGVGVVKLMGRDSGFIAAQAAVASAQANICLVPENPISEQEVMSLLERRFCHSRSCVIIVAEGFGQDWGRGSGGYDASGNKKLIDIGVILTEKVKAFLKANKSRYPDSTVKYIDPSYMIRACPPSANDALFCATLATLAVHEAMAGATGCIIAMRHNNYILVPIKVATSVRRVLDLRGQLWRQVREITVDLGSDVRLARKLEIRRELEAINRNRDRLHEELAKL
phosphoglycerate mutase (Leishmania major), sequence (Q4Q090 1-553): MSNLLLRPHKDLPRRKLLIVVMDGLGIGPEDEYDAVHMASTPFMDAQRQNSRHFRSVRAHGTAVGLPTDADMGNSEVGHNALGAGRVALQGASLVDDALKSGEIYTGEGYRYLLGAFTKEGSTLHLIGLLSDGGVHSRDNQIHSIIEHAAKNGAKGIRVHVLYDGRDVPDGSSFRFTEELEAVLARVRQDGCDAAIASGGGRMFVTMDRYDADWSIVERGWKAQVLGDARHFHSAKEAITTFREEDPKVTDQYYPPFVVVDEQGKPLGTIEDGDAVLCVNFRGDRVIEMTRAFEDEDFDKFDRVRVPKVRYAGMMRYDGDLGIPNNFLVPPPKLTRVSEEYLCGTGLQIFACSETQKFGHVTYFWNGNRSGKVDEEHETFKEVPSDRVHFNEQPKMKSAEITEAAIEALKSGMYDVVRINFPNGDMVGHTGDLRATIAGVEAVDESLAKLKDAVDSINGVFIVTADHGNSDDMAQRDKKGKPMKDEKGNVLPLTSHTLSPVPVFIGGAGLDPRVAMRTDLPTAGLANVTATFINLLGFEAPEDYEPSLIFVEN

For `O=C(CCc1ccc(O)cc1)c1c(O)cc(O)cc1O`, the outcome in experiment [1], in experiment [2], in [8], in [9], in experiment [11] and in experiment [14] was inactive. For the same compound, in experiment [16], the outcome was inactive. Further, the Potency result in [3], in experiment [4], in [5], in experiment [7], in experiment [10] and in experiment [12] was “inactive” in each case. For the same compound, the Potency result in experiment [13] and in experiment [15] was “inactive” each time. Further, in experiment [6], the activation was 1.75% (inactive). Besides, in experiment [7], the viability change was -1.1%.

For the compound `CN1C(C(=O)Nc2ccccn2)=C(O)c2sccc2S1(=O)=O`, the call in [17] was inactive. Also, the Potency result in experiment [18] was “inactive”.

On to `CCN(CC)C(=S)SSC(=S)N(CC)CC`, for which the result in experiment [2], in experiment [8], in [9], in [11] and in experiment [19] was inactive. The Potency in experiment [5] is 18.3 µM (active); in experiment [10], 0.206 µM (active). The activation in experiment [6] is 4% (inactive). The Potency result in [7], in experiment [12] and in experiment [13] was “inactive” in each case. The viability change in [7] was 1.38%.

`Oc1ccc2ccccc2c1SSc1c(O)ccc2ccccc12`: the Potency entry in experiment [4], in experiment [5], in experiment [7], in experiment [12], in experiment [13] and in experiment [15] was “inactive” throughout. Also, the call in experiment [20], in [8], in [11] and in experiment [14] was inactive. Besides, in [7], the viability change was 7.1%.

With `CCOC(=O)C(C)Oc1cccc2c(=O)n(CC(=O)Nc3ccc4c(c3)OCCO4)ccc12` (stereo unspecified), the Potency entry in experiment [3], in [4], in [7], in experiment [12], in experiment [13] and in experiment [18] was “inactive” each time. The Potency entry in [15] is “inactive”. Further, the call in experiment [20], in experiment [8] and in [14] was inactive. Further, the viability change in experiment [7] was -3.9%.

For `CC[C@]1(O)C[C@H]2CN(CCc3c([nH]c4ccccc34)[C@@](C(=O)OC)(c3cc4c(cc3OC)N(C=O)[C@H]3[C@@](O)(C(=O)OC)[C@H](OC(C)=O)[C@]5(CC)C=CCN6CC[C@]43[C@@H]65)C2)C1`, in [17], the compound was classed as inactive.

Turning to `CN(c1nccc(=O)[nH]1)C1CCN(c2nc3ccccc3n2Cc2ccc(F)cc2)CC1`, in experiment [17], the compound was called inactive. The Potency entry in experiment [18] was “inactive”.

As to `CN(C)CCCC1(c2ccc(F)cc2)OCc2cc(C#N)ccc21` (stereo unspecified), the compound was called inactive in experiment [2], in experiment [20], in [8], in experiment [9], in experiment [11] and in experiment [14]. Besides, the Potency entry in experiment [3], in experiment [5], in [7], in [10], in [12] and in experiment [13] was “inactive” each time. Also, in experiment [18], the Potency entry is “inactive”. In experiment [6], the activation was 3.31% (inactive). Also, the viability change in [7] was found to be 6.56%.
